Assay outcomes deposited in PubChem BioAssay by The Scripps Research Institute Molecular Screening Center.
Sampled rows, rich in hits. Any-hit rate of the full collection: about 2.8%.
PAFAH1B3 FP inh: PAFAH1B3 enzyme inhibitors, primary screen, biochemical, fluorescence polarization, human; AID 492972, 2010; inhibition, % at 3.39 µM; hit rate 0.28% among 340,000; recombinant PAFAH1B3, FP-rhodamine probe;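 active = inhibition above the screen-wide average of all tested compounds plus 3 SD, cut at about 25% in these data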
Target sequence (Q15102 whole entry, looked up): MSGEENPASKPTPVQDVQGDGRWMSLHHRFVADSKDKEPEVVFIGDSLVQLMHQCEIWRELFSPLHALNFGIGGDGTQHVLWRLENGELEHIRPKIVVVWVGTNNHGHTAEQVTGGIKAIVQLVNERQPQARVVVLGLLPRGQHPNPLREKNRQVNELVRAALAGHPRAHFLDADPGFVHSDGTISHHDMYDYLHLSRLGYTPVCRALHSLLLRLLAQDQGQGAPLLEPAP
PME-1 primary: PME-1 inhibitors via competitive probe labeling, primary screen, biochemical, fluorescence polarization, FP-Rh probe, HTS; hit rate 0.53% among 320,000; AID 2130, 2009; Protein phosphatase methylesterase 1 (Homo sapiens), Q9Y570; inhibition, % at 5.9 µM; recombinant PME-1;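 active = inhibition above the campaign mean of all compounds plus 3 SD, cut at about 26% in these data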;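 note: competitive labeling of PME-1 active site by serine hydrolase directed probe; inhibitors block probe labeling so polarization falls and inhibition rises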
Fam108B counter: mouse Fam108B serine hydrolase inhibitors, primary screen, counter-screen for RBBP9 inhibitor project, biochemical, fluorescence polarization; recombinant Fam108B, FP-Rh probe fluorescence polarization; inhibition, % at 9.51 µM; hit rate 0.33% among 300,000; AID 1947, 2009;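 active = inhibition above the screen mean inhibition plus 3 SD, computed separately per campaign, cut at about 18% in these data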;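 note: inhibitors lower polarization as less probe binds the enzyme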
pPAFAH inh: pPAFAH enzyme inhibitors, primary screen, biochemical, fluorescence polarization, human; hit rate 1.5% among 330,000; inhibition, % at 3.39 µM; AID 463082, 2010; recombinant pPAFAH, FP-rhodamine probe fluorescence polarization;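 active = inhibition above the mean inhibition across the screen plus 3 SD, cut at about 25% in these data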;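 note: inhibitors block binding of the rhodamine activity-based probe so polarization drops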
PAFAH1B2 FP inh: PAFAH1B2 enzyme inhibitors, primary screen, biochemical, fluorescence polarization, human. Platelet-activating factor acetylhydrolase IB subunit alpha2 (Homo sapiens), P68402. recombinant PAFAH1B2, FP-rhodamine activity probe. inhibition, % at 3.39 µM. hit rate 1.2% among 340,000;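 active = inhibition above the mean of all tested compounds plus 3 SD, cut at about 24% in these data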
Target sequence (P68402 whole entry, looked up): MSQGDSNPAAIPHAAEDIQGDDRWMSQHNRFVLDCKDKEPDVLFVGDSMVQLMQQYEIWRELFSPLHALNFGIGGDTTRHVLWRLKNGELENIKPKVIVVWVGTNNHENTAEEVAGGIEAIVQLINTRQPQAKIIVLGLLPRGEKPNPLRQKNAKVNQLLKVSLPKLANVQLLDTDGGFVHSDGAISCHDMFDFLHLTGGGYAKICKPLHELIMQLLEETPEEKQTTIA
PAFAH2 FP inh: PAFAH2 enzyme inhibitors, primary screen, biochemical, fluorescence polarization, human. Platelet-activating factor acetylhydrolase 2, cytoplasmic (Homo sapiens), Q99487. recombinant PAFAH2, FP-rhodamine activity probe. inhibition, % at 3.39 µM. hit rate 0.99% among 340,000;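 active = inhibition above the mean over all tested compounds plus 3 SD, cut at about 30% in these data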;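 note: inhibitors block probe labeling of enzyme so polarization drops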
A number is an active result; n = inactive; x = not tested or not shown; ! = not confirmed by another sample.

SMILES	PAFAH1B3 FP inh	PME-1 primary	Fam108B counter	pPAFAH inh	PAFAH1B2 FP inh	PAFAH2 FP inh
N#C/C(=C\c1ccc(-c2cccc([N+](=O)[O-])c2)o1)C(=O)Nc1nc(-c2cccs2)cs1	n	n	n	33	n	n
COc1ccc(NC(=O)CCN2CCN(S(=O)(=O)c3ccc(Cl)cc3)CC2)cc1	n	n	n	n	25	n
CCCCCCN(C(=O)CCCCCN1C(=O)NC(c2ccc(-c3ccccc3)cc2)C(C(=O)OCc2ccccc2)=C1C)C(C)C(=O)NCCCC (stereo not drawn)	x	n	n	28	x	x
COc1ccc(-c2cc(C(=O)N3CCN(S(=O)(=O)c4ccccc4)CC3)[nH]n2)cc1	n	n	n	n	n	n
O=c1cc(CO)occ1OCc1ccccc1	n	n	n	n	n	n
CC(C)c1ccc(NC(=O)[C@@H]2CCC(=O)N2C2OC(=O)c3ccccc32)cc1 (stereo partly drawn)	n	n	n	n	n	n
COC(=O)CNC(c1ccccc1)c1cc(Br)ccc1NC(=O)CNC(=O)OCc1ccccc1 (stereo not drawn)	n	n	n	29	n	n
Cn1cccc1C(=O)OCC(=O)Nc1cc(C(C)(C)C)nn1-c1ccccc1	n	n	n	29	n	n
CC(=O)N1c2ccc(S(=O)(=O)NCCC(=O)N3CCC(C)CC3)cc2CC1C (stereo not drawn)	n	n	n	n	n	n
CC(C)(C)C(=O)Nc1nc2c(s1)CN(Cc1ccccc1)CC2	n	n	n	n	n	n
COc1ccc(CCNC(=O)C2CCCN(S(C)(=O)=O)C2)cc1 (stereo not drawn)	n	n	n	n	n	n
CCN(C1CCCCC1)S(=O)(=O)c1ccc(S(=O)(=O)NCCc2ccncc2)cc1	n	n	n	n	25	n
CN(C)c1ccc(-c2ccc3c(=O)c4ccccc4n(C)c3c2)cn1	n	n	n	n	n	n
CCOC(=O)c1c2c(n(C)c1COC)C(=O)C(=O)c1ccc(Br)cc1-2	x	n	28.6	n	x	x
CCN(c1ccccc1)S(=O)(=O)c1ccc(OC)c(NS(=O)(=O)c2cccs2)c1	n	n	n	n	30	n
Cc1cc(C)n(-c2ccc(C(=O)OCC(=O)Nc3ccc(Cl)c(S(=O)(=O)N(C)C)c3)cc2)n1	n	n	n	25	n	73
Cc1cc(C)n(-c2ccc(C(=O)OCC(=O)Nc3ccc([N+](=O)[O-])cc3)cc2)n1	n	n	n	25	n	n
CC(=O)Nc1ccc(C(=O)OCc2ccc(F)cc2Cl)cc1	n	n	n	n	n	n
N#CC1=C(S)N(c2ccccc2)C(c2ccc(-c3cccc(Cl)c3)o2)NC1=O (stereo not drawn)	n	n	n	28	n	n
O=C(COc1ccc(S(=O)(=O)Nc2ccccc2)cc1)NCc1cccnc1	n	n	n	29	n	n
CC(C)(C)c1cc(NC(=O)COC(=O)c2nccnc2N)n(-c2ccccc2)n1	n	n	n	n	n	n
O=C(COc1ccc2c(-c3ccccc3)cc(=O)oc2c1)N[C@@H](Cc1c[nH]c2ccc(O)cc12)C(=O)O	n	n	n	n	63	n
COC(=O)c1sc(-c2ccc(Cl)cc2)cc1NC(=O)COCC(=O)O	n	n	n	n	43	n
O=C(NCCc1ccc(Cl)cc1)C1CCC(=O)N1C1CCCC1 (stereo not drawn)	n	n	n	n	56	n
CC(C)(C)NC(=O)COC(=O)/C=C/c1ccccc1[N+](=O)[O-]	n	n	n	32	n	n
SMILES	PAFAH1B3 FP inh	PME-1 primary	Fam108B counter	pPAFAH inh	PAFAH1B2 FP inh	PAFAH2 FP inh
CC(C)(C)CC(=O)N1CCN(Cc2ccc3c(c2)OCO3)CC1	n	n	n	n	n	n
O=S(=O)(Nc1cccc(Cl)c1)c1ccc2oc(=S)[nH]c2c1	n	n	n	31.8	n	n
O=C(c1ccccc1)n1c(=O)c(F)cn(COCCBr)c1=O	n	n	n	n	n	n
CCOc1ccc2oc(C(=O)OCC(=O)NC3CCCCC3)c(C)c2c1	n	n	x	25.8	n	61.4
O=c1oc(C2(O)CCCCC2)cc2ccc(/C=C/c3ccc(F)cc3)cc12	n	n	x	n	n	n
CCC(=O)OC1(C)C(=O)C=C2C=C(c3ccc(C#N)cc3)OC=C2C1=O (stereo not drawn)	n	n	n	33	n	n
Cc1cc(OC(C)C(=O)NC(Cc2c[nH]c3ccc(O)cc23)C(=O)O)c2c(C)cc(=O)oc2c1 (stereo not drawn)	n	n	n	n	n	n
